RORg inh – inhibitors of mouse ROR gamma transcriptional activity. P51450. Drosophila S2 Gal4-RORgamma UAS-luciferase reporter, 20 h. Potency, µM (highest dose often 53.6 µM), for the others: at the top dose activity change, negative = inhibition, most hits filed as inhibitors. 310,000 compounds, 5.4% hits. AID 2551; further: potency means the concentration at half of the fitted maximal effect; nearly all actives have a fitted effect of over 60% in size
Target sequence (P51450 whole entry, looked up, the tested form may be a part): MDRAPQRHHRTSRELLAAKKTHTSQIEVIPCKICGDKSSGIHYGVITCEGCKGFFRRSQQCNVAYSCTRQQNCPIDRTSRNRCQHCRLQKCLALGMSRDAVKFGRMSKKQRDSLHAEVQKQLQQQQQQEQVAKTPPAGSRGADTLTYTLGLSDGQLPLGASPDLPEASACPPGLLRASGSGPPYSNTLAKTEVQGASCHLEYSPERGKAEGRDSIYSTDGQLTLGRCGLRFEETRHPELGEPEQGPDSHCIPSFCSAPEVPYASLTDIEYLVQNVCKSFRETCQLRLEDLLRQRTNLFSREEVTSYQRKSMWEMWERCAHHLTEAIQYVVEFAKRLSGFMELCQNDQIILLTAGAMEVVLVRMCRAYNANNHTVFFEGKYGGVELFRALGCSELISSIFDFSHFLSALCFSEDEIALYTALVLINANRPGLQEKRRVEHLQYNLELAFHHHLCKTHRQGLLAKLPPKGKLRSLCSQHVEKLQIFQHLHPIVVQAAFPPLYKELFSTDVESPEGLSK
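A Gal4/UAS one-hybrid system in insect cells: metallothionein-promoter Gal4–ROR gamma fusion plus Photinus luciferase reporter. Copper sulfate 700 uM final, 20 hr ambient incubation, luminescent detection after 10 min with reagent.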
TSHR antagonist – human thyrotropin receptor antagonism | TSHR-expressing cells, TSH-stimulated cAMP HTRF, 2 h; stronger effect = lower value | 330,000 compounds, 0.2% hits | P16473 | AID 504810 | activity change, negative = inhibition, % at 11.5 µM;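 active means activity change below a set negative limit, meaning inhibition stronger than a set level, cut at about -70% in these data; inconclusive means activity change between two set negative limits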
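TSHR-expressing cells were treated with compounds, then stimulated with TSH at EC80 (4nM final) for 2 hours at 37 deg C. Cellular cAMP was measured by HTRF competition between lysate cAMP and cAMP-d2 for a cryptate-labelled anti-cAMP antibody.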
Gal4-VP16 FLuc – inhibits Gal4-VP16 luciferase reporter, ROR gamma counter-screen; 310,000 compounds, 3.5% hits; Drosophila S2 Gal4-VP16 UAS-luciferase, luminescence, 20 h; Potency, µM (highest dose often 53.6 µM), for the others: top-dose activity, negative = inhibition, actives largely listed as inhibitors;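 further: Gal4-VP16 expression switched on by copper sulfate through the metallothionein promoter; potency means the concentration at half of the fitted maximal effect; nearly all actives have a fitted effect of over 50% in size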
FBPA coupling cs – coupling enzyme interference in Giardia aldolase counter-screen. coupling enzyme system counterscreen, AmpLite Red fluorescence. activity change, negative = inhibition, % at 58.2 µM, hits read low. 290,000 compounds, 0.67% hits. AID 2472; in the data active means activity change below about -30%
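Fluorescence at 525 nm excitation and 598 nm emission measured inhibition of the coupled detection system without aldolase. Compounds (at 57.5 uM final) were preincubated 10 min at room temperature with coupling enzyme reagent before a 20 min substrate/AmpLite Red step.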
ELG1 DNA repair – ELG1-dependent DNA repair inhibition; HEK293T ELG1-luciferase reporter, luminescence, 16 h; DNA damage induced by 5-fluorouridine; Potency, µM (doses to about 46.1 µM), inactives show top-dose activity change, negative = inhibition, actives largely listed as inhibitors; 330,000 compounds, 2.3% hits; further: potency means the concentration at half of the fitted maximal effect; nearly all actives have a fitted effect of over 55% in size
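5-Fluorouridine DNA damage + compound/DMSO, 2,000 cells/well, 16 h, 37 °C/5% CO2. ONE-Glo, 30 min RT, luminescence. Readout = decrease in reporter signal.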
ELG1 FLuc counter – luciferase inhibition in cell-free luciferin readout for ELG1 hits; shares compounds with ELG1 DNA repair; cell-free firefly luciferase luminescence counter-screen, ViewLux; Potency, µM (titrated, usually from 46.1 µM), without a hit: at the highest dose activity change, negative = inhibition, most hits filed as inhibitors; 350 compounds, 3% hits; AID 624247; further: potency means the concentration at half of the fitted maximal effect
ELG1 Luc conf – human ELG1 repair inhibition, luciferase-tagged ELG1 confirmation; AID 624248; HEK293T ELG1-luciferase levels, luminescence; cells co-treated with 5-fluorouridine; Potency, µM (top dose mostly 46.1 µM), for inactives: top-dose activity change, negative = inhibition, most hits filed as inhibitors; 670 compounds, 68% hits; shares compounds with ELG1 DNA repair; further: potency means the concentration at half of the fitted maximal effect; nearly all actives have a fitted effect of over 55% in size
ELG1 MMS Luc – MMS-stimulated human ELG1 repair inhibition, confirmed | Potency, µM (top dose mostly 46.1 µM), inactives show at the top dose activity change, negative = inhibition, usual class: inhibitors | 670 compounds, 53% hits | AID 624249 | HEK293T luciferase-tagged ELG1 level, MMS stimulated | shares compounds with ELG1 DNA repair; further: potency means the concentration at half of the fitted maximal effect; nearly all actives have a fitted effect of over 60% in size
ELG1 5FU viab – confirmation of ELG1 repair inhibitors: viability with 5FU; shares compounds with ELG1 DNA repair; AID 624250; 670 tested, under 10 active; cell viability with 5-FU, ELG1-dependent repair; Potency, µM (titrated, usually from 46.1 µM), without a hit: at the top dose activity change, negative = viability loss, most hits filed as cytotoxic;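 further: ELG1-luc HEK293T cells cotreated with 5-fluorouridine at 10 µM final; potency means the concentration at half of the fitted maximal effect; viability measured 16 h after compound addition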
ELG1 MMS cell – confirmation of ELG1 repair inhibitors: viability with MMS. shares compounds with ELG1 DNA repair. Potency, µM (doses to about 46.1 µM), for inactives: at the top dose activity change, negative = viability loss, hits mostly cytotoxic. 670 compounds, 33% hits. Cell viability with MMS, ELG1-dependent DNA repair;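 further: ELG1-luc HEK293T cells co-treated with 10 µM MMS; potency means the concentration at half of the fitted maximal effect; viability read 16 h after compound addition; nearly all actives have a fitted effect of over 60% in size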
ELG1 unstim viab – affects unstimulated cell viability, ELG1 hit counter-screen; shares compounds with ELG1 DNA repair; cell viability counter-screen, unstimulated, luminescence; Potency, µM (highest dose often 45.9 µM), without a hit: at the highest dose activity change, negative = loss of viability, hits mostly cytotoxic; 900 compounds, 8% hits; AID 624252;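 further: potency means the concentration at half of the fitted maximal effect; compound exposure lasted 16 hours before reading; nearly all actives have a fitted effect of over 55% in size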
FLuc enzyme – inhibits purified firefly luciferase, counter-screen for ELG1 hits | Potency, µM (highest dose often 57.5 µM), without a hit: top-dose activity, negative = inhibition, actives largely listed as inhibitors | 350 compounds, 10% hits | AID 624253 | shares compounds with ELG1 DNA repair | purified firefly luciferase, luminescence counter-screen; further: potency means the concentration at half of the fitted maximal effect
* = called active by the depositor; ? = inconclusive; . = no result given. Hits are enriched below; roughly 8% of the tested compounds scored in any of these assays. Unless noted, the call rests on the fitted dose curve; in most records, active means well fitted curve in the direction sought with a large enough effect; inconclusive means small, poorly fitted or top-dose-only effect, or another doubt; inactive means no such curve, though single readings can be large; an effect the other way counts as inactive or inconclusive. On the % scale 0 is the no-effect control and ±100 the full control effect.

SMILES	RORg inh	TSHR antagonist	Gal4-VP16 FLuc	FBPA coupling cs	ELG1 DNA repair	ELG1 unstim viab	others
CC(=O)Nc1ccc(C(=O)N2CCN(S(=O)(=O)c3ccc4c(c3)OCCCO4)CC2)cc1	.	5	.	.	17%	.
Cc1cccc(OCCCC(=O)N2CCCCCC2)c1C	0%	-6	-5%	-2	-5%	.
COc1cc(C#N)c(NS(=O)(=O)c2ccc3[nH]c(=O)sc3c2)cc1OC	0%	22	3%	10	6%	.
CCN(CC)S(=O)(=O)c1ccc(N2CCOCC2)c(NC(=O)c2[nH]c(C)c(C(C)=O)c2C)c1	.	-1	.	.	?	-7%
COc1ccc(C(=O)N/N=C/c2cc(Br)ccc2O)cc1OC	3.2µM*	-11	4.5µM*	3	2.1µM*	-13%	ELG1 Luc conf=4µM*;ELG1 MMS Luc=13µM*;ELG1 5FU viab=19%;ELG1 MMS cell=16µM*
CN(C)c1ccc(C(=O)OCC(=O)c2ccc[nH]2)cc1	.	-4	.	.	?	-11%
O=C(COC(=O)C1CC2C=CC1C2)Nc1c(Br)cc([N+](=O)[O-])cc1Br (stereo unspecified)	.	27	.	.	4.6µM*	?	ELG1 Luc conf=7.9µM*;ELG1 MMS Luc=18%;ELG1 5FU viab=?;ELG1 MMS cell=?
NC(=O)c1ccccc1-c1noc(-c2ccccc2F)n1	.	12	.	.	.	.
CCOc1ccc(NC(=O)CN(C)C(=O)c2ccc(-c3ccc(C(C)=O)cc3)o2)cc1OCC	.	-12	.	.	9%	.
O=S(=O)(CCN1CCN(c2ccccc2O)CC1)c1cc(Cl)ccc1Cl	.	-10	.	.	10%	.
COc1ccc(/C=N/NC(=O)CCC(=O)Nc2ccccc2)cc1OC	-18%	5	1%	-1	8%	.
CCCCSc1ccc2nc(-c3ccc(C#N)cc3)cn2c1	-3%	-34	2%	0	?	.
CCCn1c(N2CCN(CC(=O)c3c(C)n(C)c4ccc(OC)cc34)CC2)nc2c1c(=O)[nH]c(=O)n2C	21%	-10	?	2	1.5µM*	?	ELG1 FLuc counter=-6%;ELG1 Luc conf=3.5µM*;ELG1 MMS Luc=?;ELG1 5FU viab=?;ELG1 MMS cell=-18%;FLuc enzyme=-15%
CN(C)c1ccc(-c2cncnc2NCc2cccnc2)cc1	-1%	.	-4%	-8	.	.
